According to PMC4552634, “A New Set of Chemical Starting Points with Plasmodium falciparum Transmission-Blocking Potential for Antimalarial Drug Discovery” (PLoS ONE, 2015):
Among all 13,000 compounds or so, about 3,200 (25%) showed an effect of 50% or more. This is one part of the list.

What follows are compounds tested on P. falciparum stage V gametocytes. Conditions: 48 h, 5 µM; inhibitor.
Set-up: BacTiter-Glo ATP luminescence viability of purified stage V gametocytes in 384-well plates, per cent inhibition versus DMSO

Row | Structure (SMILES) | % Inhibition [%]
1 | Cc1cccc(NC(c2cccs2)c2c(NC(=O)c3ccccc3)sc(C)c2C)n1 (stereo not shown) [TCMDC-124747] | -63.38
2 | CC(C)c1ccc(NC(=O)c2ccc(C(=O)NCC3CCN(CC4CCCCC4)CC3)cc2)cc1 [TCMDC-136753] | 4
3 | COc1cc2c(cc1S(=O)(=O)c1ccc(NC(=O)c3cccc(C(F)(F)F)c3)cc1)CCN(C)CC2 [TCMDC-133791] | -4.764
4 | COc1cc2c(cc1OC)CC(NCCCCCCNCCc1ccc(Cl)cc1)CC2 (stereo not shown) [TCMDC-132038] | 103.4
5 | Cc1ccc(S(=O)(=O)n2nccc2-c2c(-c3ccc(Cl)cc3)noc2C)cc1 [TCMDC-124500] | 65.37
6 | Cc1cc(-c2cc(-c3ccc(OCCN(C)C)cc3)[nH]c2-c2ccc3c(c2)CCC3=NO)ccn1 [TCMDC-141302] | 25.92
7 | CC(CNc1nc(NCC(c2ccccc2)c2ccccc2)c2[nH]cnc2n1)c1ccccc1 (stereo not drawn) [TCMDC-131859] | -14.76
8 | Cc1ccc(-c2cc(C(=O)Nc3ccc(S(=O)(=O)N4CCOCC4)cc3)[nH]n2)c(O)c1C [TCMDC-124306] | 74.46
9 | CN1CCN(CCCN(Cc2ccc(-c3cccc(CNCc4ccc5c(c4)OCO5)c3)cc2)C(=O)NC2CCCCC2)CC1 [TCMDC-140642] | 56.14
10 | O=C(O[C@H]1CN[C@H](C#Cc2cc3c(Nc4ccc(OCc5cccc(F)c5)c(Cl)c4)ncnc3s2)C1)N1CCCC1 [TCMDC-135291] | -17.95
11 | Nc1nc(N)c2c(ccc3c2ccn3Cc2cccc3ccccc23)n1 [TCMDC-137996] | 88.02
12 | Cn1c(CN2CCC(N3CCc4cc(NC(=O)c5ccco5)ccc43)C2)cc2ccccc21 (stereo not shown) [TCMDC-135073] | 32.96
13 | CS(=O)(=O)c1ccc(CCNCc2ccc(-c3ccc(CN(C(=O)c4cccc(C#N)c4)C4CCN(Cc5ccccc5)CC4)cc3)nc2)cc1 [TCMDC-141518] | 63.72
14 | Cc1ncccc1C(=O)Nc1cccc(-c2cccc(-c3nc4c(C)cccc4[nH]3)c2)c1 [TCMDC-136861] | -23.88
15 | CCc1cc(COc2ccc(CNCCC(C)C)cc2I)c(OCc2ccccc2)c(COc2ccc(CNCCC(C)C)cc2I)c1 [TCMDC-137255] | 104.7
16 | Nc1ccc(Oc2ccc(Cc3cnc(N)nc3N)cc2)cc1 [TCMDC-137904] | -3.731
17 | O=C(NC1CCCCC1)N(CCCn1ccnc1)Cc1csc(-c2ccc(CNCc3ccccc3)cc2)n1 [TCMDC-141645] | 7.097
18 | O=C(/C=C/c1ccc(Cl)c(Cl)c1)NCCCCCCN1CCN(C(=O)Nc2cccc(Cl)c2)CC1 [TCMDC-135831] | -35.92
19 | O=C(Nc1ccc(OC2CCN(Cc3ccsc3)C2)c(Cl)c1)c1ccc2ncccc2c1 (stereo not shown) [TCMDC-133951] | -25.76
